Measurements reported in PubChem BioAssay.

Experiments:
[1] = tested on: Human papillomavirus type 1a protein E7 (residues 44-93); test: HPV1a E7 fragment binders on microarrays, primary screen, biochemical, small-molecule microarray, residues 44-93, 635 nm fluorescence (AID 1108); settings: small-molecule microarray binding, fluorescence 635 nm; higher = more signal;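 also: E7 fragment applied at 1 µg/mL in TBST for 1 h at 4 C; score combines spot fluorescence with its signal to noise ratio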
[2] = modulators of HCV replicon luciferase signal, primary screen, HCV replication inhibitor project, Huh7 cells, luciferase reporter (AID 1109); settings: 48 h, higher = more signal;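 also: huh7 hepatoma cells harbouring a luciferase neomycin HCV replicon reporter; luciferase luminescence as measure of HCV replicon replication; test concentration not given here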
[3] = molecular target: Left-right determination factor 2 (Homo sapiens) (UniProt O00292); test: LEFTY2 binders on small-molecule microarrays, primary screen, biochemical, small-molecule microarray, 635 nm fluorescence scan (AID 1110); settings: LEFTY2 binding, higher = more signal
[4] = molecular target: Calmodulin-1 (Homo sapiens) (UniProt P0DP23); test: CALM1 binders on microarrays, EGTA buffer, profiling panel, biochemical, small-molecule microarray, Cy5-labelled CALM1 (AID 1111); settings: Cy5-CALM1 binding fluorescence, higher = more signal;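 also: labelled calmodulin applied in Tris saline Tween buffer holding calcium plus EGTA and DTT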
[5] = molecular target: Calmodulin-1 (Homo sapiens) (UniProt P0DP23); test: calcium-bound CALM1 binders on microarrays, profiling panel, artefact control for SMM control-protein annotation, biochemical, small-molecule microarray, Cy5-labelled CALM1, plus calcium (AID 1112); settings: Cy5-CALM1 binding fluorescence, higher = more signal;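 also: score merges spot fluorescence with signal to noise from triplicate slides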
[6] = small-molecule microarray binders of probe aWnt5a, primary screen, biochemical, biotinylated probe, 635/667 nm fluorescence (AID 1113); settings: higher = more signal;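 also: score merges 667 nm fluorescence intensity with signal-to-noise per printed feature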
[7] = small-molecule microarray binders of probe aShh, primary screen, biochemical, biotinylated probe, 635/667 nm fluorescence (AID 1114); settings: higher = more signal;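 also: probe is biotin-labelled aShh protein from a stem cell growth factor screen; measures binding of labelled protein to compounds printed on the slide; score merges feature fluorescence at 667 nm with signal-to-noise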
[8] = small-molecule microarray binders of probe aNog, primary screen, biochemical, biotinylated probe, 635/667 nm fluorescence (AID 1115); settings: higher = more signal;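 also: probe is biotinylated aNog protein used at 0.15 µg/mL for 1 h at 4 C; z-score combines 667 nm fluorescence of each spot with its signal to noise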
[9] = molecular target: Torsin-1A-interacting protein 1 (Homo sapiens) (UniProt Q5JTV8); test: LAP1 binders from COS7 cell lysate, primary screen, small-molecule microarray, 635/667 nm fluorescence (AID 1116); settings: COS7-hLAP1 lysate binding, 635 nm fluorescence, higher = more signal
[10] = molecular target: Alpha-bungarotoxin (Bungarus multicinctus) (UniProt P60615); test: alpha-bungarotoxin binders on microarray, profiling panel, artefact control for SMM control protein annotation, biochemical, small-molecule microarray, Alexa647 label, 635/667 nm fluorescence (AID 1117); settings: alpha-BTX-A647 binding fluorescence, higher = more signal
Chain of Alpha-bungarotoxin (Bungarus multicinctus) (P60615 whole entry, looked up): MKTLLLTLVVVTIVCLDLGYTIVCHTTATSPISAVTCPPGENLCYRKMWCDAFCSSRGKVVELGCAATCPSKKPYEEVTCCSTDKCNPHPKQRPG

Chain of Torsin-1A-interacting protein 1 (Homo sapiens) (Q5JTV8 whole entry, looked up): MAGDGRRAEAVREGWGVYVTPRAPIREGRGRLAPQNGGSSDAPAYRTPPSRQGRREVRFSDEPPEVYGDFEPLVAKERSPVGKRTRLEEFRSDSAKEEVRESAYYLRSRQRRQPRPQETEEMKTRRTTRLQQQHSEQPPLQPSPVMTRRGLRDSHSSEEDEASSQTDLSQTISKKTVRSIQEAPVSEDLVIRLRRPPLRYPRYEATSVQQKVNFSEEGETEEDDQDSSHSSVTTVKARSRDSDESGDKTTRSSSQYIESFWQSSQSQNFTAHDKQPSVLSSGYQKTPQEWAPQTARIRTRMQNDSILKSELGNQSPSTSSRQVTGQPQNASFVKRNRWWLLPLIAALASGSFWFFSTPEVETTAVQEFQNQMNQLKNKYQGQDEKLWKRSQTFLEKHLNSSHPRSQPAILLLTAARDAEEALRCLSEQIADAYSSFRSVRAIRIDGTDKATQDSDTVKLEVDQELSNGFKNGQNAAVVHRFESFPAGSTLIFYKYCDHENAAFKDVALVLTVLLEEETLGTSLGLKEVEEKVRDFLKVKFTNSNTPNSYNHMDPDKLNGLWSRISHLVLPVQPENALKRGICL
Chain of Left-right determination factor 2 (Homo sapiens) (O00292 whole entry, looked up): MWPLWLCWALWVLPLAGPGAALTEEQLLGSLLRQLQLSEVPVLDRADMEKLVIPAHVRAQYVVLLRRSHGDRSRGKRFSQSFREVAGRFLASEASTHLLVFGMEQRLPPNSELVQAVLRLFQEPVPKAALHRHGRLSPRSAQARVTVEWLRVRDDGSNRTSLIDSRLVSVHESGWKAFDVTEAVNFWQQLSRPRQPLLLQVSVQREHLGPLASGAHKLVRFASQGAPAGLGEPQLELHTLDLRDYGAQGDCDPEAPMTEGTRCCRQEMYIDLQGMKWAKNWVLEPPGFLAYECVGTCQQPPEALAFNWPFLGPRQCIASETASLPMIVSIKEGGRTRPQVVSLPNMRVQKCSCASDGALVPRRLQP

SMILES	composite z-score [1]	z-score [2]	composite z-score [3]	composite z-score [4]	composite z-score [5]	composite z-score [6]	composite z-score [7]	composite z-score [8]	composite z-score [9]	composite z-score [10]
COCCOC(=O)N1C(=O)[C@@]2(c3cc(C#CCCO)ccc31)[C@H](c1ccc(OCCO)cc1)N1[C@H](c3ccccc3)[C@H](c3ccccc3)OC(=O)[C@H]1[C@@H]2C(=O)N1CCc2cc(OC)c(OC)cc2C1	1.39	-1.12	0.503	0.759	0.215	-0.124	-0.0904	0.0531	-0.0856	0.642
COc1ccccc1CN1C(=O)c2ccccc2[C@@H](C(=O)NCC(C)C)[C@@H]1c1ccc(CO)cc1	1.05	-0.541	0.13	0.139	-0.0968	-0.196	-0.776	-0.0069	0.741	-0.544
Cc1cc(C)c(C(O)C2C=CC3C(=O)N(c4ccccc4)C(=O)C3N2Nc2ccccc2)c(C)c1 (stereo not given)	1.16	-0.177	0.109	1.6	1.03	0.216	-0.0791	1.99	1.1	2.38
O=C(NCc1ccccc1)[C@]1(Cc2ccccc2)N=C(c2ccc(OCCCO)cc2)O[C@@H]1c1ccccc1	1.4	-2.58	-0.126	2.01	1.1	-0.13	-0.305	0.044	0.652	0.351
O=C1OCC=C[C@H]2OC34C=CCN(CCN5CCOCC5)C(=O)[C@H]3N(CCCCCO)C(=O)[C@@H]4[C@@H]12 (stereo not given in full)	-1.19	0.557	-0.258	-0.234	-0.953	-0.178	-0.223	-0.278	-0.607	0.396
C=C(/C(=C/C[C@@H](OC(C)=O)c1ccccc1OCCO)c1cnc2ccccc2c1)C(C)C	0.0976	-1.61	0.0798	-0.353	-0.236	0.122	0.0328	0.291	0.148	1.01
NC(=O)NCC#Cc1ccc2c(c1)[C@]1(C(=O)N2)[C@H](c2ccc(O)cc2)N2[C@H](c3ccccc3)[C@H](c3ccccc3)OC(=O)[C@H]2[C@@H]1C(=O)NC[C@H](O)c1ccccc1	-0.631	0.918	-1.67	-0.699	0.827	-0.219	-0.276	0.241	-0.243	-2
O=C1C2C=CC(C(O)c3ccccn3)N(Nc3ccccc3)C2C(=O)N1c1ccccc1 (stereo not given)	0.132	0.819	-0.136	0.167	-0.0451	-0.0758	-0.291	0.0373	0.529	0.31
Cc1ccc(S[C@]2(C(=O)O)CC(=O)N(Cc3ccccc3C(F)(F)F)[C@@H]2c2ccc(CO)cc2)cc1	0.973	0.0788	-0.587	-0.317	0.228	-0.176	-0.138	-0.321	0.914	-0.115
COC(=O)C(CC#Cc1ccc2c(c1)[C@]1(C(=O)N2)[C@H](c2ccc(O)cc2)N2[C@H](c3ccccc3)[C@H](c3ccccc3)OC(=O)[C@H]2[C@@H]1C(N)=O)C(=O)OC	-0.863	-0.32	-0.91	-1.27	0.842	-0.202	-0.352	-0.263	-0.931	-1.83
COC(=O)c1ccc(OC)c(/C=C\CC(CCc2ccccc2)OC(=O)c2ccncc2)c1 (stereo not given)	-0.0796	-0.578	1.45	-1.61	-1.72	-0.25	-0.117	-0.385	0.489	1.65
CN(C)C(=O)[C@]1(Cc2ccccc2N=[N+]=[N-])N=C(c2ccc(OCCCO)cc2)O[C@@H]1c1ccccc1CN=[N+]=[N-]	1.42	-2.55	0.234	0.668	0.271	0.0559	0.13	-0.488	0.939	0.564
CCOC(=O)C1=CC[C@@H](c2ccccc2)N(S(=O)(=O)c2ccc(C)cc2)[C@H]1C=C(C)C	1.45	-2.21	0.407	0.808	-0.0374	0.055	0.199	1.06	0.647	0.162
CC(C)N1C(=O)c2ccccc2[C@](C)(C(=O)O)[C@@H]1c1ccc(CO)cc1	-0.113	-0.169	-1.23	-0.198	0.531	-0.143	0.133	0.338	0.274	0.468
CC(C)c1ccc(NN2C(C(O)c3cccs3)C=CC3C(=O)N(c4ccccc4)C(=O)C32)cc1 (stereo not given)	1.4	-0.531	-0.0393	2.29	0.795	0.0364	-0.304	0.113	0.789	1.01
COC(=O)[C@]1(Cc2ccccc2CN=[N+]=[N-])N=C(c2ccc(OCCCO)cc2)O[C@@H]1c1ccccc1CN=[N+]=[N-]	0.0068	-2.91	-0.624	-0.11	-0.271	-0.0346	0.246	0.589	1.39	1.48
COC(=O)[C@@]1(Cc2ccccc2)[C@H]2c3cc(C(=O)N(C)C)n(Cc4ccc(O)c(OC)c4)c3C[C@H]2CN1C(=O)c1ccccc1	1.45	-2.56	-0.276	1.46	1.17	0.75	0.16	-0.322	0.141	0.245
CCN(CC)c1ccc(N2CC=CC34O[C@@H]5/C=C\CCCOC(=O)C5[C@H]3C(=O)N(CCCCCO)[C@@H]4C2=O)cc1 (stereo not given in full)	-0.592	-0.376	-1.57	-1.06	-0.996	-0.203	-0.221	-0.254	0.424	-1.04
COCC1=C([C@H](O)CCc2ccccc2)[C@H](CO)[C@@H]2C(=O)N(C)C(=O)[C@@H]2C1	-0.121	0.216	0.394	-0.205	-0.783	-0.104	-0.164	-0.172	0.478	-0.152
[N-]=[N+]=Nc1ccccc1C[C@]1(C(=O)NCCN2CCOCC2)N=C(c2ccc(OCCCO)cc2)O[C@H]1c1ccccc1N=[N+]=[N-]	1.12	-2.49	0.863	1.1	-0.198	0.136	-0.138	1.85	1.51	1.12
O=C(CS)NCCCCCNC(=O)[C@@H]1C[C@@H]2C(=O)N3CCC[C@H]3C(=O)N2[C@@H]1c1ccc(O)cc1	0.922	0.0311	0.0978	0.195	0.194	-0.0758	0.499	-0.152	0.375	0.542
CCCNC(=O)[C@@H]1c2ccccc2C(=O)N(CC23CC4CC(CC(C4)C2)C3)[C@H]1c1ccc(CO)cc1	0.772	-1.15	1.03	0.992	0.489	0.189	0.265	0.697	0.986	0.88
Cc1ccccc1C(O)C1C=CC2C(=O)N(Cc3ccccc3)C(=O)C2N1n1cnnc1 (stereo not given)	1.29	-0.364	-0.305	0.0712	-0.535	0.0388	0.108	0.2	0.542	0.611
CC1C=C(CCCO)C=C(C(=O)OCCS(C)(=O)=O)C(C(=O)OCCS(C)(=O)=O)=CN1Cc1cccc(OC(F)(F)F)c1 (stereo not given)	1.11	-1.82	-0.152	1.7	1.09	0.027	0.481	1.27	2.99	0.761
[N-]=[N+]=NCc1ccccc1C[C@]1(C(=O)NCCN2CCOCC2)N=C(c2ccc(OCCCO)cc2)O[C@H]1c1ccccc1	1.45	-2.64	-0.481	0.835	-0.401	0.0215	0.131	-0.465	1.46	1.16
C=CCN1C(=O)[C@@]2(O[C@@H](CCn3cc([C@H](O)c4ccccc4)nn3)[C@H]([Si](C)(C)c3ccc(OC)cc3)[C@H]2C)c2cc(NC(=O)c3ccc(OC)cc3)ccc21	0.795	-3.99	0.426	0.607	0.14	-0.0735	0.0815	0.338	0.385	0.627
